According to publication PMC4336329 (PLoS ONE, 2015):
Screen size: about 310,000 compounds; about 14,000 (4.5%) showed an effect of 50% or more. Effects have a minus sign here. The sample as a whole holds a higher share of strong results than the screen did.

Molecular target: human ether-à-go-go-related gene (hERG) potassium channel (human, UniProt Q12809)
Assay: primary screen, population patch clamp on CHO cells stably expressing hERG; higher = less effect of the substance
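Further: peak tail current of the secondary pulse compared with the same well before compound.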

Chain of human ether-à-go-go-related gene (hERG) potassium channel (Q12809 whole entry, looked up): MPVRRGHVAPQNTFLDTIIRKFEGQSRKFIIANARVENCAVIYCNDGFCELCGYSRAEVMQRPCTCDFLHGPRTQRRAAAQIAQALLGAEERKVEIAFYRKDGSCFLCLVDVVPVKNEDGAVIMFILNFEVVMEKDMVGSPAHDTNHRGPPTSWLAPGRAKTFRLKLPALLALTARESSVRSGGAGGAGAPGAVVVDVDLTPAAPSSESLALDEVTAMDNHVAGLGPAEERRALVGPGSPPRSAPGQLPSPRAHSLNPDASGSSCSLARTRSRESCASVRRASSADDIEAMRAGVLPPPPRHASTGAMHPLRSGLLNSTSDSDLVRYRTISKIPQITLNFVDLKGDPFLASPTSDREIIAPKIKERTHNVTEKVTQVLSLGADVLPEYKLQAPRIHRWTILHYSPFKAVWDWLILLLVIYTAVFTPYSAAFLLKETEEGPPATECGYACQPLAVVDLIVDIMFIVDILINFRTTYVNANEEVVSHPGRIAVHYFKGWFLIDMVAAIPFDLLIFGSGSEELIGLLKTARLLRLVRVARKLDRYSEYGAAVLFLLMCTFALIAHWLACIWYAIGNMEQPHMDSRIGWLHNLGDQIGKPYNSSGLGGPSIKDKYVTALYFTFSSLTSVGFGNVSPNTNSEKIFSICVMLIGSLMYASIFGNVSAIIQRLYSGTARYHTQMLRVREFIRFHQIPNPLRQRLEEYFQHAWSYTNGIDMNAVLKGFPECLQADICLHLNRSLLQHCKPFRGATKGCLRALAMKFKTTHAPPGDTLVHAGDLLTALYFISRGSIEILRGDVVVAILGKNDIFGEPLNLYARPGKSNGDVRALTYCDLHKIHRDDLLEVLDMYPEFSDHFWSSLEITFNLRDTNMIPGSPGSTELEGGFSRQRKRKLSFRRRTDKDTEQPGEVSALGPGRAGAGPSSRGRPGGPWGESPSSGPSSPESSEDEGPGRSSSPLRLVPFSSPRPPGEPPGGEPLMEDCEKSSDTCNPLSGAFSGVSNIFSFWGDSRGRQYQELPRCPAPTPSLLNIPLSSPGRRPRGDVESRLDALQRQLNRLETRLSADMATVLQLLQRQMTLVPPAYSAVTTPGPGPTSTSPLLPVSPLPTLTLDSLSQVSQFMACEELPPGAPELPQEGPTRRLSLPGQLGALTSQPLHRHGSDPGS

Compound	hERG current change (%, negative = inhibition) at 10uM [%]
COc1ccc(C(=O)Nc2c(N)nc(SCC(=O)Nc3ccc(NC(C)=O)cc3)[nH]c2=O)cc1	21.9
O=S(=O)(Nc1cc(C(F)(F)F)ccc1N1CCOCC1)c1ccccc1	4.09
CCOc1ccc(N2C(=O)CC(N3CCN(C4CCc5ccccc5C4)CC3)C2=O)cc1 (centres unmarked)	-71.5
CCN(CC)CCN(CC)Cc1ccccc1Br	-19.8
Cc1ccccc1Nc1c([N+](=O)[O-])ccc2c1=NC1(CCCCC1)N=2	-16.6
O=C(CCC1CCCCC1)Nc1ccccc1O	3.23
Cc1cccc(NC(=O)Cn2cnc3c(oc4ccccc43)c2=O)c1	12.5
O=C(Nc1ccc(N2CCN(C(=O)c3ccco3)CC2)c(Cl)c1)c1cccnc1	-16.8
CCOc1ccc(NCc2cccn2-c2nnc(N3CCC(C(=O)NCCCN4C(C)CCCC4C)CC3)s2)cc1 (centres unmarked)	-69.3
O=C(c1cc(-c2ccccc2)nc2ccccc12)N1CCN(C2CCS(=O)(=O)C2)CC1 (centres unmarked)	-25
CC(=O)c1sc2nsc(SCCN3CCCC3)c2c1N	-0.32
OC1C2(Cc3ccccc3)CN3CCN(C2)CC1(Cc1ccccc1)C3 (centres unmarked)	-1.47
CC(C)NCc1cccc([N+](=O)[O-])c1.O=C(O)C(=O)O	3.39
CC1CCN(CCCNC(=O)c2ccc(CS(=O)(=O)Cc3ccc(Cl)cc3)o2)CC1	-44
COc1ccccc1/C=C/CN1CCN(Cc2ccc(F)cc2)C(CCO)C1 (centres unmarked)	-51
O=C1CCCC(O)=C1N=Nc1cccc(S(=O)(=O)N2CCOCC2)c1	-1.24
OCCNC(=S)Nc1ccc2c(c1)OCCO2	9.32
COc1ccc(COCC(O)CN2CCOCC2)cc1OC.Cl (centres unmarked)	20.8
O=Cc1ccccc1OCCCOc1cccc2cccnc12	-4.59

Compound	hERG current change (%, negative = inhibition) at 10uM [%]
CCC1(c2ccccc2)NC(=O)N(CC(=O)Nc2cc(S(=O)(=O)N3CCOCC3)ccc2OC(C)C)C1=O (centres unmarked)	-55.7
CCN(CC)CCCNC(=O)C1CCC(CNS(=O)(=O)c2c(C)cc(C)cc2C)CC1 (centres unmarked)	-13.5
O=C(Nc1ccc(OC(F)F)c(Cl)c1)[C@@H]1CCCN1C(=O)c1cccs1	-74.3
O=C(c1nc2ccc(Cl)cn2c1CN1CCCC1)N1CCc2ccccc2C1	-10.6
COc1ccccc1NC(=O)NCCN1CCN(c2cccc(Cl)c2)CC1	-9.6
COc1ccccc1N(C)S(=O)(=O)c1ccc(C(=O)OCC(=O)NCCC2=CCCCC2)cc1	-4.24
Cc1ccc(CC(=O)Nc2ncc([N+](=O)[O-])s2)cc1	32.5
CCCc1nnc(NC(=O)c2cc(OC)cc(OC)c2)s1	-4.25
O=C(N=C1SC2CS(=O)(=O)CC2N1c1ccc(Cl)cc1Cl)C1CC1 (centres unmarked)	-7.48
COc1ccc(CCNCc2ccccc2N2CCCC2)cc1.O=C(O)C(=O)O	-41.8
COc1ccc(OCC(O)Cn2c(Nc3ccccc3)nc3c2c(=O)n(C)c(=O)n3C)cc1 (centres unmarked)	2.94
COc1cc(/C=C2\OC(=O)c3c(OC)cccc32)ccc1O	15.6
O=C(CCN1CCc2ccccc2C1)Nc1ccccc1	-24.2
CC(=O)c1ccc(-n2c(C)ccc2-c2ccccc2)cc1	1
CCOC(=O)N1CCC(NC(=O)CC2C(=O)NCCN2Cc2ccccc2F)CC1 (centres unmarked)	11.8
N#Cc1ccsc1NC(=O)CN1CCN(S(=O)(=O)c2ccccc2C(F)(F)F)CC1	-56.9
COc1ccc(N2CCN(C(CNS(=O)(=O)c3cc(F)ccc3F)c3cccnc3)CC2)cc1 (centres unmarked)	-69
CCN(CC)C(=O)c1cn(-c2ccccc2)nc1-c1ccc2c(c1)OCCO2	-3.56
CC(=O)Nc1ccc(NC(=O)C(C)N(C)CC(=O)Nc2ccccc2Br)cc1 (centres unmarked)	8.29

Compound	hERG current change (%, negative = inhibition) at 10uM [%]
COc1ccc(N(CC(O)Cn2nnc3ccccc32)S(=O)(=O)c2ccc(C)cc2)cc1 (centres unmarked)	-64.6
CCn1nnnc1SCC(=O)N1c2ccccc2CCc2ccccc21	2.92
CN1C(=O)c2ccccc2Sc2ccc(NC(=O)N3CCOCC3)cc21	-7.88
O=C1CC(=O)N(c2ccccc2)C(=O)N1c1ccccc1	2.76
Cc1cc(=O)oc2cc(OCC(=O)NC3CCCCC3)ccc12	-60.7
CCC(=O)Nc1c2c(nn1-c1cccc(Cl)c1)CS(=O)(=O)C2	-38.7
Cc1ccc(NC(=O)C2Oc3ccccc3OC2C)cc1 (centres unmarked)	8.68
Cc1ccc(N2C(=O)CC(Cc3cccc(C)c3)C2=O)cc1 (centres unmarked)	9.39
NC(=O)COC(=O)c1sc2ccccc2c1Cl	24.3
O=c1c2ccccc2oc2cc(NCCCn3ccnc3)ccc12	-60.9
COc1ccc(/C=C2\SC(=O)N(CC(=O)Nc3ccccc3O)C2=O)cc1OC	9.72
CC(=O)Nc1ccc(N2CCCCC2)c(C(=O)Nc2cccc(C)c2)c1	-18.1
O=C(CN1C(=O)/C(=C/c2ccco2)SC1=S)Nc1ccc(O)c(C(=O)O)c1	25.2
CC(=NCC1CCCO1)c1c(O)n(-c2ccc(C)cc2)c(=O)[nH]c1=O (centres unmarked)	-8.18
Cc1ccc(S(=O)(=O)N2CCCN(C(C)c3nc4ccccc4c(=O)[nH]3)CC2)cc1 (centres unmarked)	-25.6
CN(C)S(=O)(=O)c1ccc(N2CCCC2)c(C(=O)Nc2ccc(N3CCOCC3)cc2)c1	-7.91
Cc1cc(OCc2cc(C(=O)N3CCC(Oc4cccnc4)CC3)no2)cc(C)c1Cl	9.06
COc1ccc(C(=O)NCCCn2ccnc2)cc1[N+](=O)[O-]	-8.22
